Structures can show the parent of a compound that is named as a salt.
Tests used:
Experiment in all cases: Euclidean distance of Cell Painting phenotypic profile (signed KS, 77 features) to DMSO centroid (dimensionless distance); higher = stronger phenotypic change vs DMSO (phenoactivity)
Conditions in all cases: 48 h; 5 or 10 uM (library dependent)
786-O = test system: 786-O
Method in brief: (§1)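 At 10 or 5 uM, as set by the library, and 0.1% DMSO final, compounds were applied for 48 h to five cancer lines and one healthy fibroblast line. Stained cells were imaged confocally at 20X in 9 fields per well, and Harmony extracted 77 features scored as signed Kolmogorov-Smirnov statistics against vehicle wells on the same plate. Profiles underwent plate-position correction, correlation weighting and replicate averaging at the top dose. Phenoactivity is the Euclidean distance from each such profile to the median vehicle profile.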

A549 = test system: A549
Method in brief: as §1

DU145 = test system: DU145
Method in brief: as §1

FB = test system: FB
Method in brief: as §1

HEPG2 = test system: HEPG2
Method in brief: as §1

OVCAR4 = test system: OVCAR4
Method in brief: as §1

Row | SMILES | Euclidean distance (786-O) | Euclidean distance (A549) | Euclidean distance (DU145) | Euclidean distance (FB) | Euclidean distance (HEPG2) | Euclidean distance (OVCAR4)
1 | CC(C)C(Br)C(=O)NC(N)=O (centres undefined) [Bromisoval] | 1.54 | 0.435 | 2.15 | 0.988 | 0.659 | 0.646
2 | C[C@]12N[C@H](Cc3ccccc31)c1ccccc12 [MK-801 (Dizocilpine)] | 0.525 | 0.829 | 1.2 | 0.635 | 1.41 | 1.23
3 | COc1ccc(C(=O)O)cc1OC [Veratric acid] | 0.978 | 0.85 | 1.2 | 0.896 | 1.05 | 0.931
4 | Cc1cccc(C)c1NC1=NCCCS1 [Xylazine] | 1.17 | 0.386 | 1.01 | 0.632 | 0.887 | 0.579
5 | N[C@@H]1C[C@H]1c1ccccc1 [Tranylcypromine (2-PCPA) HCl] | 1.2 | 1.52 | 1.36 | 2.02 | 1.47 | 1.76
6 | O=C(O)CNC(=O)C1C(=O)N(C2CCCCC2)C(=O)N(C2CCCCC2)C1=O | 1.18 | 0.61 | 1.4 | 1.16 | 1.1 | 0.706
7 | Cn1c(CCCCCCC(=O)NO)nc2cc(N(CCCl)CCCl)ccc21 [Tinostamustine(EDO-S101)] | 3.61 | 3.53 | 3.45 | 2.57 | 2.74 | 3.16
8 | CC(O)(CS(=O)(=O)c1ccc(F)cc1)C(=O)Nc1ccc(C#N)c(C(F)(F)F)c1 (centres undefined) [Bicalutamide] | 1.1 | 1.04 | 0.992 | 1.28 | 0.832 | 1.65
9 | C/C=C(\C)C(=O)N[C@@H](c1ccccc1)[C@@H](O)C(=O)O[C@H]1C[C@@]2(O)[C@@H](OC(=O)c3ccccc3)[C@@H]3[C@]4(OC(C)=O)CO[C@@H]4C[C@H](O)[C@@]3(C)C(=O)[C@H](OC(C)=O)C(=C1C)C2(C)C [Cephalomannine] | 2.74 | 3.24 | 3.48 | 2.32 | 2.11 | 2.98
10 | N.N.[Cl][Pt][Cl] [Cisplatin] | 1.62 | 1.39 | 0.914 | 0.888 | 1.55 | 0.788
11 | C=C[C@H]1CN2CC[C@H]1C[C@H]2[C@H](O)c1ccnc2ccccc12 [Cinchonidine] | 1.49 | 0.828 | 1.16 | 1.09 | 0.521 | 1.1
12 | Cc1cc2c(C(C)C)c(O)c(O)c(C=O)c2c(O)c1-c1c(C)cc2c(C(C)C)c(O)c(O)c(C=O)c2c1O [Gossypol] | 2.34 | 2.66 | 0.576 | 1.05 | 0.654 | 1.74
13 | O=P(O)(NCCCl)NCCCl [Palifosfamide] | 1.23 | 0.923 | 1.53 | 1.11 | 0.698 | 1.21
14 | Cc1sc2c(c1C)C(c1ccc(Cl)cc1)=N[C@@H](CC(=O)Nc1ccc(O)cc1)c1nnc(C)n1-2 | 2.95 | 2.08 | 2.15 | 4.11 | 1.91 | 1.77

— the supplement of paper PMC10127200
